Source: PMC4336329 (PLoS ONE, 2015)
Out of some 310,000 compounds screened, about 14,000 (4.5%) showed an effect of 50% or more. Effects have a minus sign here. Shown is part of a subset that was picked to be rich in strong results.

target: human ether-à-go-go-related gene (hERG) potassium channel (human, UniProt Q12809); assay: primary screen, population patch clamp on CHO cells stably expressing hERG; higher = less effect of the substance
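Note: peak tail current of the secondary pulse compared with the same well before compound.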

human ether-à-go-go-related gene (hERG) potassium channel, sequence (Q12809 whole entry, looked up): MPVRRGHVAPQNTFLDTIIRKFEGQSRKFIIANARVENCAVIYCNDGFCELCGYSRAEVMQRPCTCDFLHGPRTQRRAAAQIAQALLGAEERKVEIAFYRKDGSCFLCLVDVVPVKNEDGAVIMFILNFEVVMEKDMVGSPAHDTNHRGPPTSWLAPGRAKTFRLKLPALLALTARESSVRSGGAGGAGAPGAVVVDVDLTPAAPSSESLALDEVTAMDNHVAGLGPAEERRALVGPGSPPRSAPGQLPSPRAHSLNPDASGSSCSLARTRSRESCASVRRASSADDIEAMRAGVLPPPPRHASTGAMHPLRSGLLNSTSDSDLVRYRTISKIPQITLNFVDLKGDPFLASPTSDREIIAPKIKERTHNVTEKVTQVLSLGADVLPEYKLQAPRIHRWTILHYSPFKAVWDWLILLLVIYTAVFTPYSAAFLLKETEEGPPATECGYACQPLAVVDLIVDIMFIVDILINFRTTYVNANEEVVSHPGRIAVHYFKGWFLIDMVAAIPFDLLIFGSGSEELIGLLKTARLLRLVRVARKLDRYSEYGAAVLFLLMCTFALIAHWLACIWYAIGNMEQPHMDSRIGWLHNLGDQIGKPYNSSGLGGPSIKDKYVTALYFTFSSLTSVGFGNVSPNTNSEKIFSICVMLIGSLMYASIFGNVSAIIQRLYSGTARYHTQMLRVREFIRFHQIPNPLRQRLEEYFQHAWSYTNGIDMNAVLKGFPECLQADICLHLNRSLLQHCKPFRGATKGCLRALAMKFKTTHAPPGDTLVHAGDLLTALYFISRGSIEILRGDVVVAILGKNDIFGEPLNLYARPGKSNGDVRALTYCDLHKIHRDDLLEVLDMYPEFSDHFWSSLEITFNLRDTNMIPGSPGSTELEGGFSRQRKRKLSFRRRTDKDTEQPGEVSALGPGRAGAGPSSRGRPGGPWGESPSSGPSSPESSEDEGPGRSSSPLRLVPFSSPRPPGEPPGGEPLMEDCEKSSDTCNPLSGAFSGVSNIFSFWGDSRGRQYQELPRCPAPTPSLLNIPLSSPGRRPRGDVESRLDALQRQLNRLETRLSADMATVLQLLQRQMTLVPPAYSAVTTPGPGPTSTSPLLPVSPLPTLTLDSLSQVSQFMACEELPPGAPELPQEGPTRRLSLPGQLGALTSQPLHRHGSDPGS

SMILES	hERG current change (%, negative = inhibition) at 10uM [%]
CCCCCCCN1CCC(=O)N([C@H](CO)Cc2ccccc2)CC1	-78.8
O=[N+]([O-])c1cccc(S(=O)(=O)N/N=C/c2ccc(O)cc2)c1	1.14
CCCCN(C)C1CCN(C(=S)Nc2ccc(OCC)cc2)CC1	-76.7
CCn1ncc(/C=C2/SC(=S)NC2=O)c1C	23.6
Cc1ccc2c(c1)NC(=O)C(CC(=O)NCCN(C)C)O2 (centres unmarked)	-2.42
CCC(C)CCN1C(N(C)C)=NC[C@@H]1C (some centres unmarked)	15.3
CCN1CCN(C(c2ccc(OC)cc2)C(O)C(=O)c2c[nH]c3ccccc23)CC1 (centres unmarked)	-69
c1ccc2c(N3CCCCCC3)nc(-c3ccncc3)nc2c1	-34.5
Cc1ccc(SCC(=O)OCC(=O)NCc2cccs2)cc1	5.8
O=c1c2ccccc2nc(/C=C/c2ccc([N+](=O)[O-])o2)n1CCCO	-51.7
O=C(NCC(O)CO)c1csc(Nc2cccc3ccccc23)n1 (centres unmarked)	-2.43
CCCCCCn1c(SCCCC)nc2c1c(=O)[nH]c(=O)n2C	1.97
O=C(CCl)Nc1cc(S(=O)(=O)N2CCCCCC2)ccc1Cl	-22.9
O=C(/C=C/c1ccc(Cl)cc1)N1CCN(c2ccc(Cl)cc2[N+](=O)[O-])CC1	-92.9
CCOc1ccccc1NC(=O)Nc1cc(S(=O)(=O)N(C)C)ccc1C	15
CC1c2cccn2CCN1S(=O)(=O)c1ccc(F)cc1 (centres unmarked)	-52.3
COc1ccc(NC(=O)c2sc(SC)nc2N)cc1	-0.0249
COc1ccc(CN(Cc2cccnc2)C(=S)NCCc2ccccc2)cc1OC.O=C(O)C(=O)O	-50.5
CCCCCC(=O)Nc1ccccc1N1CCN(c2ccccc2)CC1	-0.752
O/N=C/c1cccc[n+]1CCCCCC[n+]1ccccc1/C=N/O.[Br-]	20.1
Fc1ccc(Cn2nnnc2CN2CCC(n3nnc4cc(C(F)(F)F)ccc43)CC2)cc1	-69.6
CC(=O)c1ccc(N2C(=NC(=O)C3CCCO3)SC3CS(=O)(=O)CC32)cc1 (centres unmarked)	-39.7

SMILES	hERG current change (%, negative = inhibition) at 10uM [%]
COCCN(C(=S)Nc1ccc(C)cc1)C(C)c1cccnc1 (centres unmarked)	-22.9
Cc1cc(-c2nn(-c3ccccc3F)cc2CNCCc2cnc[nH]2)c(C)s1	-53.6
COc1ccc(-c2nc(C#N)c(N3CCC(C(N)=O)CC3)o2)cc1	-15.6
Cc1c(C)c2ccc(OCC(=O)Nc3cccnc3)c(C)c2oc1=O	3.99
COc1ccc(C(CCN2CCOCC2)c2c(O)cc(OC)cc2OC)cc1 (centres unmarked)	-47.1
CN(C)/C=N/c1sccc1C(N)=O	6.62
CC(C)C(C(=O)Nc1ccc(S(=O)(=O)N2CCOCC2)cc1)N1C(=O)c2ccccc2C1=O (centres unmarked)	-16.2
CC1CCCN(C(=O)CCS(=O)(=O)c2ccc3c(c2)n(C)c(=O)c(=O)n3C)C1 (centres unmarked)	1.25
Cc1cccc(C)c1OCCCCN1CCCCC1.O=C(O)C(=O)O	-11.8
CCOc1ccc(N2C(=O)C3ON(c4ccccc4)C(c4cccs4)C3C2=O)cc1 (centres unmarked)	7.35
O=C1CCC(C(=O)N2CCCC2)CN1CCc1cccc(F)c1 (centres unmarked)	4.37
O=C(c1cccc(F)c1F)N1CCCC1	24.7
CC(C)(C)NS(=O)(=O)c1ccc(NC(=O)Cc2ccccc2[N+](=O)[O-])cc1	1.66
O=C(NC(=S)Nc1ccccc1N1CCN(C(=O)c2ccccc2)CC1)c1cccs1	9.73
O=C(NC1CCCC1)C(c1ccncc1)N(Cc1ccccc1)C(=O)c1ccc(-c2ccccc2)[nH]1 (centres unmarked)	-4.27
COc1ccc(CN2C(=O)c3ccccc3C2=O)cc1C(=O)N(C)CC(=O)Nc1c(C)cccc1C	-16.7
CC(NC(=O)NC1CCCCC1)C(c1cccs1)N1CCN(C)CC1 (centres unmarked)	-8.03
CCn1cc(C(=O)O)c(=O)c2cnc(N3CCN(C(=S)Nc4ccc(F)cc4)CC3)nc21	13.3
Cc1nn(C)cc1NC(=O)c1cc2nc(-c3ccco3)cc(C(F)(F)F)n2n1	4.66
c1ccc(CNc2ncnc3sc4c(c23)CCC4)nc1	-19.8
OC[C@@H]1CCCN1Cc1cn(-c2ccccc2)nc1-c1ccc2c(c1)OCO2	-24.2
COc1ccc(CCn2c(=N)c(C(=O)NC3CCCC3)cc3c(=O)n4ccccc4nc32)cc1	-81.9
